The results in this text go back to PubChem BioAssay (NCATS).

Unmarked numbers belong to inactive results. Records with an inconclusive call do not appear. Active and inactive are the calls of the source. Calls come from the whole dose curve; as a rule, active = well fitted curve in the direction sought with a large enough effect; inconclusive = small, poorly fitted or top-dose-only effect, or another doubt; inactive = no such curve, though single readings can be large; an effect the other way counts as inactive or inconclusive. Numbered stars: 1 amine (or outer) side, 2 acyl side, 3 side chain; on linkers, the order of the positions; unused ones are H or OH. Bridge positions count the residues as written; N and C are the ends. Square brackets hold non-standard residues; d marks the D form. Peptide text beside a SMILES is read from it. ξ: configuration not given here. Phe(3R-OH) = O=C([C@@H](N[*:1])[C@H](O[*:3])c1ccccc1)[*:2]; NMeTrp(4-OMe) = CN[C@@H](Cc1c[nH]c2cccc(OC)c12)C(=O)O; ξThr(3R)(O-yl) = C[C@@H](O[*:3])C(N[*:1])C(=O)[*:2]; NMeThr(3ξ) = CN[C@H](C(=O)O)C(C)O; NMeL = CN[C@@H](CC(C)C)C(=O)O; NMeV = CN[C@H](C(=O)O)C(C)C; ξIle = CC[C@H](C)C(N)C(=O)O; ξV = CC(C)C(N)C(=O)O

Experiment [1] can be described thus: HEK293 18hr Apoptosis Induction qHTS against the NCATS CANVASS Library (AID 1347357). Note: 0% is about no effect. In short, it runs like this: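 Cells seeded at 500/well in DMEM + 10% FBS. Compounds pinned, 11 concentrations. 18 h, 37 degrees C/5% CO2. Caspase-Glo 3/7 added, 15 min RT dark, luminescence read.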
Background: In qHTS, concentration-response curves come from the screen itself.

Experiment [2] is described as follows: qHTS for Hypoxia signaling pathway (HIF-1) antagonists against the NCATS CANVASS Library (AID 1347374).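 Note: HRE-bla ME-180 cells stimulated with cobalt chloride to stabilize HIF-1alpha; series mostly up to about 38 µM; % is set by controls: 0 for no effect and ±100 for the full control effect; nearly all actives have a fitted effect of over 60% in size.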 In a few lines: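 HRE-bla ME-180 cells in medium with 0.5% dialyzed FBS received compounds (11-point series) plus CoCl2 (60 uM addition stock) for 17 hrs at 37C. Beta-lactamase activity read with CCF4 (405 nm ex, 460/530 nm em); CellTiter-Glo viability measured in same wells.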

A short description of experiment [3]: qHTS for H2AX Agonists against the NCATS CANVASS Library (AID 1347378).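 Note: phospho-H2AX S139 level in CHO-K1 lysates by TR-FRET emission ratio; 0% is about no effect.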 In a few lines: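 CHO-K1, 1000 cells/well, o/n 37C; cpd several conc, 3 hr 37C, 0.76% DMSO; lyse 30 min RT; cryptate anti-pH2AX(S139) + d2 anti-H2AX, 24 hr RT; HTRF 665/620.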
A short description of experiment [4]: qHTS for Antimalaria activity screened against the NCATS CANVASS Library (AID 1347380).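 For activity change, negative = inhibition: Plasmodium falciparum strain Dd2 asexual parasites grown in red blood cells; series mostly up to about 29 µM.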 Note: nearly all actives have a fitted effect of over 40% in size. Note: potency is the fitted concentration of half-maximal effect. In a few lines:
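Red blood cells infected with P. falciparum Dd2 (2.5% hematocrit final, 0.3% parasitemia) were exposed to compounds in an 11-point qHTS series for 72 hr at 37C under 5% O2 and 5% CO2. Lysis buffer with SYBR Green was then added for 18 hr, and fluorescence was read at 485/535 nm.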

A short description of experiment [5]: Inflammasome Signaling qHTS Counterscreen: IL-1-beta AlphaLISA counterscreen against the NCATS CANVASS Library (AID 1347381).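 Note: cell-free check with purified IL-1β in medium and no THP-1 cells; series mostly up to about 57 µM; 0% is about no effect.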 In short, it runs like this: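 Cell-free interference check: compounds added to medium spiked with 4 pg purified IL-1β. Anti-IL-1β acceptor beads (6 ug/mL) with 0.6 nM biotinylated antibody added for 1 h at RT, then streptavidin donor beads (24 ug/mL) for 30 min in the dark. AlphaLISA read at 680/615 nm.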

Experiment [6] is described as follows: qHTS for activators of Nrf2/ARE signaling pathway screened against the NCATS CANVASS Library (AID 1347391). Note: 0% is about no effect; nearly all actives have a fitted effect of over 60% in size. In short, it runs like this:
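ARE-bla HepG2 beta-lactamase reporter cells exposed to compounds for 16 h at 37C; CCF4 substrate 2 h, fluorescence at ex 405 nm, em 460/530 nm. Viability by CellTiter-Glo luminescence.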

Experiment [7] in a line: Redox Reaction Profiling qHTS: Assay Interference Panel against the NCATS CANVASS Library (AID 1347401).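 Note: 100% = activation by 2 µM chloranil control.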 In a few lines: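 Compounds in 11-point series incubated with 5 uM resazurin and 200 uM DTT in 50 mM HEPES pH 7.3, 50 mM NaCl. Resorufin fluorescence (Ex 525/Em 598) read before and after 15 min in the dark.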
A short description of experiment [8]: HEK293 12hr Apoptosis Induction qHTS against the NCATS CANVASS Library (AID 1347361). Note: 0% is about no effect. In short, it runs like this:
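Cells are seeded, dosed with an 11-point compound series and incubated 12 hours. Caspase-3/7 activity is detected by luminescent DEVD-substrate reagent after 15 minutes at room temperature.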

A short description of experiment [9]: SDT Cancer Cell Toxicity qHTS against the NCATS CANVASS Library (AID 1347365).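 For activity change, negative = cytotoxicity: SDT canine glioma cells 500 per well in 1536 well plates; series mostly up to about 46 µM; % is set by controls: 0 for no effect and ±100 for the full control effect.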 Note: nearly all actives have a fitted effect of over 60% in size. In a few lines:
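SDT dog glioma cells (500/well) exposed to an 11-point compound series for 72 hr at 37C, 5% CO2. Cytotoxicity read as ATP content by CellTiterGlo luminescence; bortezomib titration as control.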

Experiment [10] is described as follows: KB-3-1 Cancer Cell Toxicity qHTS against the NCATS CANVASS Library (AID 1347366). For activity change, negative = cytotoxicity: series mostly up to about 46 µM; % is set by controls: 0 for no effect and ±100 for the full control effect. Note: nearly all actives have a fitted effect of over 75% in size. In a few lines: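 Luminescence from CellTiter-Glo (10 min, room temperature) measured KB-3-1 viability after 72 hr compound exposure at 37C. Cells were seeded at 500/well and tested in an 11-point series.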
Experiment [11] can be described thus: Secretion counterscreen for inhibitors of the SERCaMP assay screened against the NCATS CANVASS Library (AID 1347390).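 Note: light from luciferase secreted into medium read as a measure of general secretion; series mostly up to about 77 µM; % is set by controls: 0 for no effect and ±100 for the full control effect.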 In short, it runs like this:
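SH-SY5Y-GLuc STOP cells; 4 h attach; cpds 0.001 - 77 uM (qHTS, 11 pts), 20 h 37C/5% CO2; coelenterazine in glow buffer; luminescence, 5 s exposure.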
On the technique in general: A counterscreen serves to expose hits that act by an unwanted route or on another target.

A short description of experiment [12]: G06 Cancer Cell Toxicity qHTS against the NCATS CANVASS Library (AID 1347368). For activity change, negative = cytotoxic: series mostly up to about 46 µM; % is set by controls: 0 for no effect and ±100 for the full control effect. Note: nearly all actives have a fitted effect of over 60% in size. Note: potency is the fitted concentration of half-maximal effect. In a few lines:
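G06 dog glioma cells, 500 per well, exposed 72 hr at 37C, 5% CO2 to compounds in an 11-point series. Cytotoxicity read as ATP content by CellTiterGlo luminescence.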

Experiment [13] in a line: qHTS for inhibitors of ER calcium dysfunction: SERCaMP assay screened against the NCATS CANVASS Library (AID 1347393).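 Note: series mostly up to about 77 µM; % is set by controls: 0 for no effect and ±100 for the full control effect; lower secreted reporter signal means inhibitor of ER calcium depletion; nearly all actives have a fitted effect of over 40% in size.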 In a few lines: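 SH-SY5Y GLuc-SERCaMP, 1000 cells/well, 4 h attach; cpd 16 h, 37C/5% CO2; thapsigargin (added as 6x 600 nM) 4 h; coelenterazine; luminescence. Reduced reporter release = ER Ca stabilization.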
The nature of experiment [14]: ZIKV-mCherry secondary qHTS for Zika virus inhibitors (AID 1347158). Note: top concentration of the series differs between compounds. In a few lines:
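Vero cells (5,000/well) were given compound, then infected with ZIKV-mCherry at MOI 1 for 48–72 h at 37 °C. After PFA fixation and Hoechst staining, imaging gave percent mCherry-positive cells. The positivity threshold was RFU above 450, 3 SD over negative controls.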

For the compound `CC[C@H](C)C(NC(=O)[C@@H](NC)C(C)C)C(=O)NC1C(=O)N(C)[C@@H](C(C)O)C(=O)N[C@@H](C(C)C)C(=O)N(C)[C@@H](CC(C)C)C(=O)NC(C(C)C)C(=O)N(C)[C@@H](C(C)C)C(=O)N(C)[C@@H](Cc2c[nH]c3cccc(OC)c23)C(=O)N[C@@H](C(C)C)C(=O)N[C@@H]([C@H](O)c2ccccc2)C(=O)N[C@@H](C(C)C)C(=O)O[C@@H]1C` (stereo partly drawn) (H-[NMeV][ξIle][ξThr(3R)(O-yl)][NMeThr(3ξ)]V[NMeL][ξV][NMeV][NMeTrp(4-OMe)]V[Phe(3R-OH)]V; ester 3-C), the Potency result in experiment [1], in experiment [2], in experiment [3], in experiment [6] and in experiment [7] was “inactive” in each case. The Potency in experiment [4] was 3.75 µM (active). Further, in experiment [5], the call was inactive.
For the compound `CO[C@@H]1[C@H](O)[C@@H](C)O[C@@H](OC[C@@H]2C(C)OC(=O)/C=C/[C@H](C)C(O[C@@H]3O[C@H](C)CC4(OC(=O)O[C@@H]4C)C3O)[C@@H](C)CC(C)C(=O)CC[C@H]3OC23)[C@@H]1OC` (stereo partly drawn), the Potency entry in experiment [1], in experiment [8], in [9], in experiment [10], in experiment [2] and in experiment [3] was “inactive” each time. Also, the Potency result in experiment [4], in experiment [11] and in [7] was “inactive” each time.
As to `C=C1C[C@@]23C=CC(=O)[C@@](C)(CCC(=O)Nc4c(OC5O[C@H](CO)[C@@H](O)[C@H](O)[C@H]5O)ccc(C(=O)O)c4O)C2C[C@@H]1CC3` (stereo partly drawn), the Potency result in experiment [1], in [8], in [9], in [10], in experiment [12] and in experiment [3] was “inactive” throughout. Further, the Potency entry in experiment [4], in experiment [11] and in experiment [6] was “inactive” throughout. Also, in [5], the outcome was inactive.
On to `C[C@@H]1C(=O)[C@]23CC[C@H]1C[C@]21O[C@H]2C(C)(C)C=CC(=O)[C@]23COC1=O`, for which the Potency result in [1], in experiment [8], in [9], in experiment [10], in experiment [12] and in experiment [3] was “inactive” in each case. Besides, the Potency entry in experiment [4], in experiment [6], in experiment [13] and in [7] was “inactive” in each case. Besides, in experiment [5], the outcome was inactive.
For `COc1ccc2oc3c(OC)c(OC)c(OC)c(OC)c3c(=O)c2c1`, the caspase activation in experiment [1] was 2.9% [at 9.19 µM]. Besides, the activity change, negative = cytotoxicity in [9] is -18.8% [at 9.19 µM]. Further, the activity change, negative = cytotoxic in experiment [12] was -19.7% [at 9.19 µM]. For the same compound, the activity change, negative = inhibition was 0.76% [at 7.64 µM] in experiment [2], -46.5% [at 5.73 µM] in [4], 10.5% [at 11.5 µM] in experiment [5] and -3.74% [at 15.3 µM] in experiment [11]. The activation in [3] was -1.65% [at 15.3 µM]; in [6], 5.78% [at 9.19 µM]. The activation (redox signal) in experiment [7] is -9.99% [at 11.4 µM].
With `C[C@@H]1O[C@H](c2c(O)cc(O)c3c(=O)cc(-c4ccc(O)cc4)oc23)[C@H](O)[C@H](O)[C@H]1O`, the Potency entry in experiment [8], in [9], in experiment [10], in [12], in [3] and in [11] was “inactive” throughout. Moreover, the Potency result in experiment [6], in [13] and in experiment [7] was “inactive” each time.
In the case of `CC(C)CN1CC(CNC(=O)c2ccc(Oc3ccccc3)cc2)Oc2ccnc(-c3ccc(OCC(=O)O)cc3)c2C1=O` (stereo not drawn), in [14], the Potency entry was “inactive”.
In the case of `C=C[C@@]1(C)CC[C@@H]([C@H](C)C(=O)/C=C/C(C)C)O1`, the Potency result in experiment [8], in [9], in experiment [2], in [3], in experiment [4] and in [11] was “inactive” throughout. Further, the Potency result in experiment [6] and in [7] was “inactive” throughout. Further, in experiment [5], the outcome was inactive.
On to `C[C@@H]1C[C@H]2C[C@]3(CCCCN3C)[C@@H]3C[C@H]2[C@H](C1)N(C)C3`, for which the Potency entry in experiment [1], in experiment [8], in experiment [9], in experiment [3] and in [7] was “inactive” throughout. The Potency in experiment [12] is 18.7 µM (active). Moreover, the outcome in [5] was inactive.
